Laboratory results published in PubChem BioAssay AID720704 (The Scripps Research Institute Molecular Screening Center, 2013).
In all, about 370,000 compounds went through this assay and about 660 (0.18%) were called active. The sample holds actives, similar compounds and a random draw of the others, so the mix is not that of the screen. A number with no mark means an inactive call. Cut-off read from the data, not from the text of the source: active = inhibition above about 11%; inactive = the rest.

Target: 1-phosphatidylinositol 4,5-bisphosphate phosphodiesterase beta-3 (Homo sapiens) (UniProt Q01970)
Assay: phospholipase C beta3 enzyme inhibition – biochemical, fluorescence, primary screen (AID 720704);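 note: 0% = median of compound wells on plate and 100% = full blocker control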
Conditions: Purified PLC-beta3, fluorogenic substrate, at 12.2 µM, hits give high values

Chain of 1-phosphatidylinositol 4,5-bisphosphate phosphodiesterase beta-3 (Homo sapiens) (Q01970 whole entry, looked up): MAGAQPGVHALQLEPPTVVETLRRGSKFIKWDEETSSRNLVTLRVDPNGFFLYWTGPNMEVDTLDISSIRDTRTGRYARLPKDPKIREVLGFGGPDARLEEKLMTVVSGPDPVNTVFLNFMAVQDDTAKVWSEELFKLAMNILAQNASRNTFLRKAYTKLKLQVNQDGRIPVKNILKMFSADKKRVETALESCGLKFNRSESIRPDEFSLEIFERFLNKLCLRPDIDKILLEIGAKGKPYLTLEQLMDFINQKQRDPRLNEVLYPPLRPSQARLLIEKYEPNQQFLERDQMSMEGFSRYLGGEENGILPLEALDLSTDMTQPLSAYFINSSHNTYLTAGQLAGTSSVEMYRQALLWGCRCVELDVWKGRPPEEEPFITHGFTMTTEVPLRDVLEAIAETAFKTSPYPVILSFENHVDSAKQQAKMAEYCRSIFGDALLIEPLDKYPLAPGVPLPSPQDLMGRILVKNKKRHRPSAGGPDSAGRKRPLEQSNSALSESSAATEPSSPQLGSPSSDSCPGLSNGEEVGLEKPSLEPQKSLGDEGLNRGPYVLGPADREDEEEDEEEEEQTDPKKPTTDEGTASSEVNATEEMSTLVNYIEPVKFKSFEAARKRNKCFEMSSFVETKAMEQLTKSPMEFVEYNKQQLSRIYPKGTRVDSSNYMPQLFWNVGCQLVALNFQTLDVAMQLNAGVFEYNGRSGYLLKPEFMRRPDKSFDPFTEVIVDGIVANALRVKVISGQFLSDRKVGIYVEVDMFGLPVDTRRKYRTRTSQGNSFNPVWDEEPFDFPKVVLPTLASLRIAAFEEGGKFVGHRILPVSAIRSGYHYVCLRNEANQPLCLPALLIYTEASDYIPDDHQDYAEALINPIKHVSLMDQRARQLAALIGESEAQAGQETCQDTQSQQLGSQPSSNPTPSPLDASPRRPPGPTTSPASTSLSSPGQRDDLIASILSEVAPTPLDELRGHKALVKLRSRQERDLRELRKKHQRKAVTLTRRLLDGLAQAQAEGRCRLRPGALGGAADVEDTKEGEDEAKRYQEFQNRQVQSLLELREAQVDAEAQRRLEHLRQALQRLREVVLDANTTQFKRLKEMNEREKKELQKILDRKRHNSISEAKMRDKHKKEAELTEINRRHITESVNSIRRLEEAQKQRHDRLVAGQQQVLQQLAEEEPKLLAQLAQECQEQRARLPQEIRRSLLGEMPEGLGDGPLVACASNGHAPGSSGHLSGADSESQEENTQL

Going from `CCCCn1c(O)c(C(CC)=NCc2ccco2)c(=O)[nH]c1=O` to `CN(C)CCCN=Cc1c(O)n(Cc2ccco2)c(=O)[nH]c1=O`, the inhibition falls from 7% to -6.13%.

Going from `COC(=O)[C@@H]1C(OC(=O)c2ccccc2)CC2CCC1N2C` (stereo not given in full) to `c1ccc(CC2CCCCN2)cc1` (stereo not given), the inhibition rises from -5.47% to -1.27%.

Compared with `CCN1c2nc3c(C)cccn3c(=O)c2CC2(C(=O)N(C)C(=O)N(C)C2=O)C1C` (stereo not given), `CN(C)/C=C(\C=[N+](C)C)c1[nH]ncc1[N+](=O)[O-]` is higher in inhibition: -9.87% for the first, 3.86% for the second.

Compared with `Cc1cc(C)cc(NC(=S)NC2CC3CCCC(C2)N3Cc2cccs2)c1` (stereo not given), `O=C(COC(=O)Cc1ccccc1)Nc1ccc(F)cc1` is lower in inhibition: 5.75% for the first, 3.13% for the second.

With `CCC(=NCc1ccco1)c1c(O)n(Cc2ccccc2)c(=O)[nH]c1=O` the inhibition was 11.8% (active).
For `CC(C)(C)[C@]1(O)C[C@@H]2OC(=O)C[C@@]23C(=O)O[C@@H]2OC(=O)[C@H](O)[C@]213`, the inhibition was 11.8% (active).
